According to PubChem BioAssay (Tox21):
Inconclusive results are not listed. The source made the active and inactive calls. Unless noted, calls follow the shape of the dose curve; as a rule, active = well fitted curve in the direction sought with a large enough effect in the repeat runs; inconclusive = weak or mixed curves; inactive = no such curve, though single readings can be large; an effect the other way counts as inactive or inconclusive.

Tests used:
[1] = qHTS assay to identify small molecule antagonists of the estrogen related receptor (ERR) signaling pathway - cell viability counter screen (AID 1224818); also: potency is read from the fitted curve at half-maximal effect
Procedure, shortened: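 Viability of ERR cells, CellTiter-Fluor fluorescence; 17.5 h compound exposure at 37 C, DMSO vehicle; 30 min reagent incubation at 37 C/5% CO2.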

[2] = qHTS assay to identify small molecule antagonists of the estrogen related receptor (ERR) signaling pathway (AID 1224819; also: nearly all actives have a fitted effect of over 50% in size; also: potency is read from the fitted curve at half-maximal effect)
Procedure, shortened: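 Seed ERR cells 2,000/well; rest 6 h at 37 C/5% CO2; pin compounds in DMSO; incubate 18 h at 37 C; add One-Glo; wait 30 min at room temperature; measure luminescence.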

[3] = qHTS assay to identify small molecule agonists of the estrogen related receptor (ERR) signaling pathway (AID 1224820); also: potency is read from the fitted curve at half-maximal effect
Procedure, shortened: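 Following a 6 h settling period, 2,000 ERR cells per well receive DMSO-dissolved compounds by pin tool and incubate 18 h at 37 C; agonist activity is scored from One-Glo luminescence read 30 min post-addition.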

[4] = system: estrogen-related receptor alpha (ERRalpha) with PGC-1alpha coactivator, human; assay: qHTS assay to identify small molecule antagonists of the estrogen related receptor signaling pathway with the pleiotropic PPARgamma coactivator (PGC) (AID 1224821; calls by dose curve; also: nearly all actives have a fitted effect of over 50% in size; also: potency is read from the fitted curve at half-maximal effect)
Procedure, shortened: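 Screening used NTP's PGC/ERR cells, dosed via pin tool with compound in DMSO alongside positive and negative controls. After 18 h at 37 C, One-Glo reagent sat 30 min at room temperature before luminescence detection.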

[5] = qHTS assay to identify small molecule antagonists of the estrogen related receptor signaling pathway with the pleiotropic PPARgamma coactivator (PGC) cell viability counter screen (AID 1224822; also: potency is read from the fitted curve at half-maximal effect)
Procedure, shortened: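 17.5 h compound treatment of PGC/ERR cells at 37 C; readout CellTiter-Fluor fluorescence; run alongside the PGC/ERR antagonist screen to flag cytotoxic compounds.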

[6] = qHTS assay to identify small molecule agonists of the estrogen related receptor signaling pathway with the pleiotropic PPARgamma coactivator (PGC) (AID 1224823); also: potency is read from the fitted curve at half-maximal effect
Procedure, shortened: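 In this quantitative high-throughput screen, an 18 h, 37 C treatment of PGC/ERR cells with compounds in DMSO preceded a One-Glo luminescence read taken after 30 min at room temperature.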

[7] = qHTS assay to identify small molecule antagonists of the estrogen related receptor (ERR) signaling pathway from Tox21 library - cell viability counter screen (AID 1224834); also: nearly all actives have a fitted effect of over 30% in size
Procedure, shortened: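 Counter screen run in ERR cells (2,000 cells/well): cells pre-incubated 6 h, then treated with compounds for 17.5 h at 37 C. Fluorescence was read 30 min after CellTiter-Fluor addition.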

[8] = biological target: Luciferin 4-monooxygenase (Photinus pyralis) (UniProt P08659); assay: qHTS assay to identify small molecule inhibitors of firefly luciferase (AID 1224835); also: series mostly up to about 120 µM; nearly all actives have a fitted effect of over 25% in size
Procedure, shortened: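 Biochemical qHTS: compounds run as interplate titrations against purified firefly enzyme, with D-luciferin and ATP each at its KM concentration. Light output recorded by CCD imaging.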

[9] = qHTS assay to identify small molecule agonists of the constitutive androstane receptor (CAR) signaling pathway - cell viability counter screen (AID 1224836); also: series mostly up to about 92 µM; nearly all actives have a fitted effect of over 45% in size
Procedure, shortened: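 HepG2 cells stably carrying hCAR and a CYP2B6-2.2kb reporter were plated 4 h, then given compounds at 15 concentrations plus PK11195 (final 0.75 uM). After 23 h at 37 C, viability was read by CellTiter-Fluor fluorescence.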

[10] = qHTS assay to identify small molecule antagonists of the constitutive androstane receptor (CAR) signaling pathway - cell viability counter screen (AID 1224837); also: series mostly up to about 92 µM; nearly all actives have a fitted effect of over 45% in size
Procedure, shortened: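 CITCO at 50 nM final was added alongside compounds (15 concentrations) to double-stable hCAR/CYP2B6-2.2kb HepG2 cells. Following 23 hr at 37 C, cell viability was quantified by CellTiter-Fluor fluorescence intensity.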

Measured: Potency

Luciferin 4-monooxygenase (Photinus pyralis), sequence (P08659 whole entry, looked up): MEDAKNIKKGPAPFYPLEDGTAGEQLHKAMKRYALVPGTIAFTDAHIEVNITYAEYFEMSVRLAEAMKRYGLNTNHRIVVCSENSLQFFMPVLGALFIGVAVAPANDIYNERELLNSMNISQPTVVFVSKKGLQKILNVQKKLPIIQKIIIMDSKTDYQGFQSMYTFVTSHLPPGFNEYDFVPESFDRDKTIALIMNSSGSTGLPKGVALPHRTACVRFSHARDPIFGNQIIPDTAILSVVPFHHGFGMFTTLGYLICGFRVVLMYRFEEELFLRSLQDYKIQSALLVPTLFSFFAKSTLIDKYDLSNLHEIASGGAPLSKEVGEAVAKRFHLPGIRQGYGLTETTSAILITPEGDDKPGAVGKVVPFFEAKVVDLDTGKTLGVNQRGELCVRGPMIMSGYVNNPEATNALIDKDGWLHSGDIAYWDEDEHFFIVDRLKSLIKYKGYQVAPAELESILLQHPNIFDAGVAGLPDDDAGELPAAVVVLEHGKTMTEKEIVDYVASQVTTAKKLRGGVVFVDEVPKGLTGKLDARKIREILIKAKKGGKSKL

Cn1ccnc1
inactive: all assays above

Cn1c(=O)c2[nH]c(-c3ccc(S(=O)(=O)O)cc3)nc2n(C)c1=O
inactive: [1] | [2] | [3] | [5] | [6]

Nc1nc2c(cnn2CCc2ccccc2)c2nc(-c3ccco3)nn12
inactive: [1] | [2] | [3] | [4] | [5] | [6]

Nc1ncnc2c1ncn2C1CCCO1 (configuration not stated)
inactive: [1] | [2] | [3] | [4] | [5] | [6]

Oc1cc(O)cc(/C=C/c2ccc(O)c(O)c2)c1
active: [3] 8.41 µM | [6] 18.1 µM
inactive: [1] | [2] | [5]

COc1cccc(C(=O)NCCN2CCN(c3ccc(Cl)cc3)CC2)c1
active: [2] 17.4 µM
inactive: [1] | [3] | [5] | [6]

CNCCc1cnc(CCC(c2ccccc2)c2ccccc2)[nH]1
inactive: [1] | [2] | [3] | [4] | [6]

COc1cc(C(O)C(=O)O)ccc1O (configuration not stated)
inactive: [1] | [2] | [4] | [5]

Cc1cc(N)c2ccccc2[n+]1CCCCCCCCCC[n+]1c(C)cc(N)c2ccccc21
active: [2] 0.722 µM
inactive: [1] | [3] | [5] | [6]

Oc1ccc2ccccc2c1SSc1c(O)ccc2ccccc12
inactive: [1] | [3] | [6]
active: [2] 20.3 µM

O=Nc1ccc2oc(=O)ccc2c1
inactive: [1] | [2] | [4] | [5]

COc1ccc(NC(=O)/C=C/c2ccc(Cl)cc2)cc1
inactive: [1] | [2] | [4] | [5]

C#C[C@]1(O)CC[C@H]2[C@@H]3CCC4=Cc5oncc5CC4(C)[C@H]3CCC21C (some centres not stated)
inactive: [1] | [3] | [6]
active: [2] 16.8 µM | [4] 19.6 µM

N#C/C(=C\c1ccc(O)c(O)c1)C(=O)NCCCNC(=O)/C(C#N)=C/c1ccc(O)c(O)c1
inactive: [1] | [2] | [3] | [4] | [6]

CCc1cncnc1N1CCN(Cc2nc3ccc(C(F)(F)F)cc3[nH]2)CC1
active: [2] 6.94 µM
inactive: [1] | [3] | [5] | [6]

CC(C)(NS(=O)(=O)c1ccc(Oc2ccc(F)cc2)cc1)C(=O)NO
inactive: [1] | [3] | [5] | [6]
active: [2] 2.46 µM

O=C(O)C1=CC(=C(c2ccc(O)c(C(=O)O)c2)c2ccc(O)c(C(=O)O)c2)C=CC1=O
inactive: [1] | [2] | [3] | [5] | [6]

CN(C)CCCC1(c2ccc(F)cc2)OCc2cc(C#N)ccc21 (configuration not stated)
inactive: [1] | [2] | [4] | [5] | [6]

CCCN(CCc1ccccc1)C1CCc2c(O)cccc2C1 (configuration not stated)
inactive: [1] | [2] | [4] | [5] | [6]

N[C@@H](Cc1cnc[nH]1)C(=O)O
inactive: [1] | [2] | [4] | [5] | [6]

CC[C@H]1OC(=O)[C@H](C)[C@@H](O[C@H]2C[C@@](C)(OC)[C@@H](O)[C@H](C)O2)[C@H](C)[C@@H](O[C@@H]2O[C@H](C)C[C@H](NC)[C@H]2O)[C@](C)(O)C[C@@H](C)CN(C)[C@H](C)[C@@H](O)[C@]1(C)O
inactive: [1] | [2] | [4] | [5] | [6]

CC(=O)[C@H]1CCC2C3CC=C4C[C@@H](OS(=O)(=O)O)CC[C@]4(C)C3CC[C@@]21C (some centres not stated)
inactive: [1] | [2] | [4] | [5] | [6]

N[C@H](C(=O)O)[C@H](Cc1ccccc1)C(=O)O
inactive: [1] | [2] | [4] | [5] | [6]

O=[N+]([O-])c1cccc2cn[nH]c12
inactive: [1] | [2] | [4] | [5] | [6]

O=C(O)c1cc2cc(F)ccc2[nH]1
inactive: [1] | [2] | [4] | [5] | [6]

Cc1cc(NC2CCCCC2)nc(-n2nc(C)cc2C)n1
inactive: [1] | [6]
active: [2] 10.2 µM | [4] 0.694 µM

NC(Cc1cccc(-c2ccccc2CP(=O)(O)O)c1)C(=O)O (configuration not stated)
inactive: [1] | [2] | [4] | [5] | [6]

NC(=O)CNCCC(c1ccccc1)c1ccccc1
inactive: [1] | [2] | [4] | [5] | [6]

CCN(CC)CCCCNc1ncc2cc(-c3c(Cl)cccc3Cl)c(NC(=O)NC(C)(C)C)nc2n1
inactive: [4] | [6]
active: [1] 22 µM | [2] 2.37 µM | [5] 13.3 µM
